Source: PubChem
Vaccinia Venus: inhibitors of vaccinia virus (Venus reporter); Vaccinia virus Venus reporter expression, fluorescence; Potency, µM (titrated, usually from 36.5 µM), inactives show at the top dose activity change, negative = inhibition, most hits filed as inhibitors; 330,000 tested, 0.46% active; calls by dose curve; tested in A549 cells; note: nearly all actives have a fitted effect of over 30% in size
MARV entry inh: Marburg virus entry inhibition | Marburg virus pseudotyped entry inhibition, cell reporter | Potency, µM (top dose mostly 37.8 µM), without a hit: at the top dose activity change, negative = inhibition, hits mostly inhibitors | 300,000 tested, 1.8% active | AID 540276; calls by dose curve; tested in HEK293 cells
HCV inhibitor: inhibitors of hepatitis C virus infection; Potency, µM (series often up to 41.8 µM), for inactives: top-dose activity change, negative = inhibition, hits mostly inhibitors; 340,000 tested, 3.4% active; Huh7.5.1 HCVcc-Cre infection, luciferase reporter, 44 h; AID 651820; active = well fitted inhibition curve with a large enough effect; inconclusive = small, poorly fitted or top-dose-only effect, or another doubt; inactive = no such curve, though single readings can be large or run the other way
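Cells seeded at 1,000/well and cultured 4 h, then compounds added followed by HCVcc-Cre virus (~0.5 moi). After 44 h further culture, luciferase substrate was added, plates held 15 min at room temperature, and luminescence read for 15 sec.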
Vaccinia mCherry: vaccinia inhibition (mCherry reporter) | 310,000 tested, 0.63% active | Potency, µM (highest dose often 36.5 µM), inactives show at the top dose activity change, negative = inhibition, usual class: inhibitors | Vaccinia virus mCherry reporter infection, fluorescence; calls by dose curve; tested in A549 cells; note: nearly all actives have a fitted effect of over 35% in size
Lassa entry inh: blocks Lassa virus binding to or entry into cells. 300,000 tested, 1.2% active. Potency, µM (titrated, usually from 37.9 µM), without a hit: at the top dose activity change, negative = inhibition, actives largely listed as inhibitors. Lassa virus pseudotype entry inhibition, cell reporter. AID 540256; calls by dose curve; tested in HEK293 cells; note: nearly all actives have a fitted effect of over 50% in size
An asterisk follows results filed as active; i = inactive; ? = inconclusive; nt = not tested or not shown; [ ] = remark or other dose. Hits are enriched below; roughly 4.6% of the tested compounds scored in any of these assays. % is set by controls: 0 for no effect and ±100 for the full control effect; potency is the fitted concentration of half-maximal effect.

SMILES	Vaccinia Venus	MARV entry inh	HCV inhibitor	Vaccinia mCherry	Lassa entry inh
CCOc1ccc(C(=O)NC(=S)Nc2cccc(S(=O)(=O)NC3=NCCC3)c2)cc1	?	?	14.1µM*	-10.0%	?
O=C(NCCCN1CCOCC1)C(=O)N/N=C/c1c2ccccc2cc2ccccc12	?	?	11.2µM*	?	?
CC1(C)CC(N2CCCC2)=CC(=[N+]2CCCCC2)C1	nt	?	-25.8%	nt	?
CCC1CCCCN1CCCNC(=O)c1ccc2c(=O)n(Cc3ccc(OC)cc3)c(=O)[nH]c2c1 (centres undefined)	nt	?	14.1µM*	nt	?
C[C@H](NC(=O)CSc1nnc(COc2ccccc2)o1)c1ccccc1	nt	-23.1%	nt	nt	nt
Cc1ccc(CSc2nc3c(c(=O)[nH]2)C(c2cccc(F)c2F)CC(=O)N3)cc1 (centres undefined)	-3.8%	-7.4%[46.1 µM]	nt	8.3%	0.0%[46.1 µM]
Cc1cc(-c2nnc3n2N=C(c2ccccc2)CS3)n[nH]1	-19.2%	0.0%[14.2 µM]	?	-11.6%	-16.8%
O=C(NC(Cc1c[nH]c2ccccc12)C(=O)Nc1ccc(F)cc1)c1cccs1 (centres undefined)	12.6%	?	-8.6%	?	1.41µM*
C[C@@H]1C=CCCO[C@]12C(=O)Nc1ccccc12	nt	-43.8%[14.2 µM]	nt	nt	nt
COc1ccccc1N1CCN(c2nc(CNC(=O)c3sc(C)nc3C)nc3ccccc23)CC1	-12.6%	nt	nt	-16.7%	nt
Cc1ccc(OCc2cc(C(=O)N3CCC(Oc4cccnc4)CC3)no2)cc1C	nt	nt	4.1%	nt	nt
COc1ccc(-c2cc(C(F)(F)F)nc(SCC(=O)NCCc3ccccc3)n2)cc1OC	-5.5%	-16.2%[46.1 µM]	nt	-8.6%	-0.9%[46.1 µM]
CN(C(=O)c1ccc(NC(=O)Cc2ccc(NC(=O)C3CCCN(C(=O)CCc4ccccc4)C3)cc2)cc1)C1CC1 (centres undefined)	?	nt	14.1µM*	?	nt
NC(=O)c1cc(N2C(=O)C=CC2=O)ccc1Cl	0.8%	10.6%	nt	-5.1%	-12.9%[14.3 µM]
CCC(C)c1ccccc1OCCOCCN1CCCC1 (centres undefined)	-5.6%	?	8.1%	-16.1%	18.4µM*
CC(=O)c1cn(CC(=O)Nc2ccc(C)cc2C)c2ccccc12	?	?	5.62µM*	nt	?
COc1cc(OC)c(N(C)C(=O)c2cc3c(s2)-c2ccccc2S(=O)(=O)C3)cc1Cl	-8.8%	nt	22.4µM*	i	nt
CCOCc1cc(CN2CCN(c3cccc(C(F)(F)F)c3)CC2)c(O)c2ncccc12	-18.6%[7.34 µM]	?	nt	?	?
COc1ccc([N+](=O)[O-])cc1NC(=S)NC(NC(=O)Cc1ccc(OC)c(OC)c1)C(Cl)(Cl)Cl (centres undefined)	nt	?	7.94µM*	nt	?
C/C(=N\Nc1nc(N2CCCCC2)nc(N2CCOCC2)n1)c1cccs1	-6.3%	-8.4%[46.1 µM]	10µM*	-5.0%	11.4%
CC1=C(C(=O)NCc2ccccc2C)C2(CCCCCC2)OC1=O	-2.9%	nt	nt	-15.9%	14.2%[46.1 µM]
Cc1cnc(SCc2ccccn2)nc1C1CCCN(C(=O)c2cc3ccccc3oc2=O)C1 (centres undefined)	-12.9%	nt	nt	-10.2%	nt
CCc1cc(C)cc(OCCNC(=O)c2cncc(Br)c2)c1	?	?	10µM*	nt	-9.8%
CSc1ccc(C(=O)C2CCCN(Cc3cccn3-c3cccnc3)C2)cc1 (centres undefined)	-20.7%	?	14.1µM*	-27.9%	?
COC(=O)C1CCN(Cc2ccc3c(c2)CN(C(=O)c2cc(C)on2)CCO3)CC1	-8.5%	nt	nt	-17.1%	nt
SMILES	Vaccinia Venus	MARV entry inh	HCV inhibitor	Vaccinia mCherry	Lassa entry inh
COc1cc(NC(=O)c2cc3ccccc3o2)ccc1NC(=O)c1ccco1	-10.7%	7.9%[46.1 µM]	?	-10.8%	5.9%
Cc1ccc(OCCCCN2CCCCC2)c(C)c1	nt	nt	15.7%	nt	nt
Cc1ccc(C)c(OCC(O)CN2CCCCC2C)c1 (centres undefined)	-9.1%	?	?	nt	-18.8%
CC(=O)c1c(C)[nH]c(C(=O)Nc2ccc(C)c(S(=O)(=O)Nc3ccc(C)cc3C)c2)c1C	-9.3%	nt	25.1µM*	-5.0%	nt
CN(Cc1cccc(Cl)c1Cl)c1ccc(S(=O)(=O)N2CCCCC2)cc1[N+](=O)[O-]	-14.6%	?	11.2µM*	-0.1%	5.6%
COc1ccc(-c2cnc3c(NC=O)cc(-c4cccc(NS(C)(=O)=O)c4)cn23)cc1OC	8.91µM*	nt	nt	6.31µM*	nt
Cc1ccc2c(c1)C(c1ccccc1)N(C(=O)c1ccccc1F)CC(=O)N2 (centres undefined)	-13.6%	-6.2%[46.1 µM]	nt	-11.2%	?
CCN(CC)CCOC(=O)c1ccc(NC(=O)CCCN2C(=O)S/C(=C/c3ccc(OC)cc3)C2=S)cc1	21.3%	?	14.1µM*	1.4%	?
COC(=O)C1=C(C(=O)OC)[C@@H]2Nc3ccccc3[C@@]23C[C@@H](C(=O)OC)N(C(=O)N2CCNC2=O)C3=N1	nt	7.6%[14.2 µM]	nt	nt	nt
Cc1nc(-c2ccc(C(=O)Nc3ccc(F)cc3)cc2)cs1	-20.1%	6.31µM*	?	i	?
COc1ccc(CN2CCN(c3ccc(F)cc3)CC2)c(OC)c1OC	-14.3%	?	?	-13.0%	-9.3%
CNC(=O)COC(=O)c1cc(=O)[nH]c2ccccc12	nt	13.4%	18.8%	nt	0.6%
Oc1ccc(C2NCc3ccccc3-n3cccc32)cc1Cl (centres undefined)	-28.6%	?	15.7%	-10.0%	13.3%
CCc1cccc(NC(=O)CCn2c(=O)c3cccn3c3cccnc32)c1	-16.1%	nt	nt	-20.2%	-21.3%[46.1 µM]
COc1ccc2nc(-c3ccccc3)nc(SC)c2c1	?	nt	11.2µM*	-12.3%	nt
COc1ccc(CCNC(=O)c2cc3c(=O)n4ccccc4nc3n(Cc3ccco3)c2=N)cc1OC	nt	nt	2.24µM*	nt	nt
Cc1ccc(-n2c(=O)c3c(c4cc(C)ccc4n3C)n(CC(=O)Nc3c(C)cccc3C)c2=O)cc1	-7.9%	nt	nt	-11.2%	11.2%[46.1 µM]
CCOC(=O)c1cc(C#N)c(N2CCOCC2)nc1-c1ccccc1	-0.1%	-0.5%[46.1 µM]	-6.0%	-3.5%	-21.4%
O=C(Cn1c(=O)n(-c2ccccc2)c(=O)c2c3c(sc21)CCCC3)Nc1ccc(F)cc1F	7.1%	?	nt	0.7%	-5.4%[46.1 µM]
CCN(CC)S(=O)(=O)c1cccc(NC(=O)CNc2cccc(S(=O)(=O)N3CCOCC3)c2)c1	?	?	0.562µM*	?	?
CC1CCN(CC(=O)Nc2ccccc2C(=O)c2ccccc2)CC1	-4.3%	?	-10.3%	-4.3%	1.3%[46.1 µM]
COc1ccc(NC(=O)COc2cccc3c2OC(C)(C)C3)cc1OC	nt	nt	6.31µM*	nt	nt
OC(COc1ccc(CNCCc2ccccc2F)cc1)CN1CCCCC1 (centres undefined)	nt	2.31µM*	?	nt	?
CC1=C(CC(=O)c2ccc(Cl)cc2)C(=O)c2ccccc2C1=O	nt	5.5%	4.47µM*	nt	-26.8%
COc1cc(=O)n2c(c1C(=O)N(C)Cc1nonc1C)CCN(C(=O)c1cc(C)ccc1C)CC2	-1.0%	nt	nt	-2.9%	nt
COc1ccc(C(CCN2CCCCC2)c2c(OC)cc(OC)c3c(-c4ccccc4)cc(=O)oc23)cc1 (centres undefined)	14.1µM*	nt	2.82µM*	-27.3%	nt
O=C(c1cccc(Cl)c1)N1c2ncnn2C2(CCCCC2)[C@@H]2CCCC[C@@H]21	-2.3%	?	nt	-5.0%	0.3%[46.1 µM]
CCn1c(SCC(=O)NCc2ccco2)nnc1-c1cccc(N(C)C)c1	-20.5%	nt	nt	-2.8%	nt
COc1ccccc1-c1nnc(Sc2nc([N+](=O)[O-])nn2C)o1	nt	?	10µM*	nt	-27.1%
